Screening results from PubChem BioAssay.
Rows were chosen to be rich in hits. Some 1.9% of all compounds tested hit in one or more screens of this group.
RXFP1 ag – agonists of human relaxin receptor RXFP1; Q9HBX9; HEK293T-RXFP1 cAMP TR-FRET, 30 min; response scale: percent of porcine relaxin response, buffer zero; Potency, µM (series often up to 57.5 µM), inactives show at the top dose activation, usual class: activators; actives 0.3% (n = 370,000); AID 2676; also: potency is read from the fitted curve at half-maximal effect; % is scaled to controls: 0 for no effect and ±100 for the full control effect; nearly all actives have a fitted effect of over 60% in size
Target sequence (Q9HBX9 whole entry, looked up): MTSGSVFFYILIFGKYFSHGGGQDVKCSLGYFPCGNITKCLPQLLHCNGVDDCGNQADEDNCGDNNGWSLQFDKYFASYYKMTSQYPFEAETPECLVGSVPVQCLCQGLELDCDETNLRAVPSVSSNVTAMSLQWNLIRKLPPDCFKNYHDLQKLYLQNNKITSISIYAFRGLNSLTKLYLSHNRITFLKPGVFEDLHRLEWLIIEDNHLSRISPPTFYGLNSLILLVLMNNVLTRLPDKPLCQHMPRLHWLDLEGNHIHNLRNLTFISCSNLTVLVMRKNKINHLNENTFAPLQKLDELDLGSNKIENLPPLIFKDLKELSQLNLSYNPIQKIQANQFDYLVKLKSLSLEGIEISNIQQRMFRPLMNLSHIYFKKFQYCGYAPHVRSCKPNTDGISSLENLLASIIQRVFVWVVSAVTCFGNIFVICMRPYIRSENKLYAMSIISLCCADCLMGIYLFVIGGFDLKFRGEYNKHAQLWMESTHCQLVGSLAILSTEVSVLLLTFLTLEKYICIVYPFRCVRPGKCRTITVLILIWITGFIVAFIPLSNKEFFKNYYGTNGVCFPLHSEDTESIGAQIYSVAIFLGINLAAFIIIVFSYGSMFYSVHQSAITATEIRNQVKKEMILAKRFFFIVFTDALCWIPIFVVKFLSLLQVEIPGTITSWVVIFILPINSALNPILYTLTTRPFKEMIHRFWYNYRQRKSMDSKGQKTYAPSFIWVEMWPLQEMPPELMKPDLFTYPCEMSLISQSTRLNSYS
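HEK293T cells stably expressing RXFP1 were pretreated with the PDE4 inhibitor Ro 20174, exposed to compounds for 30 min at 37C, lysed, and cAMP was read by TR-FRET. Data normalized to buffer (basal) and 29 nM porcine relaxin (100%).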
Giardia kill – Giardia lamblia killing | Giardia lamblia trophozoite viability | activity change, % at 7.66 µM, hits read low | actives 0.15% (n = 340,000); in the data active = activity change below about -80%; inconclusive = between about -30% and that limit;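 also: parasites exposed to compound for two days anaerobically before the ATP read; % is scaled to controls: 0 for no effect and ±100 for the full control effect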
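Compounds were tested on trophozoites seeded at 100 cells/well and held 48 hrs at 37 deg C anaerobically. An ATP-based luminescent kit measured the remaining live cells.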
IL-2 act – activates IL-2 in a cell-based reporter assay. IL-2 activation reporter assay, cell-based qHTS; stimulated with anti-CD3/CD4/CD28 beads; in transgenic mouse T cells. activation, % (series mostly up to about 46 µM). actives 0.065% (n = 360,000). AID 652025; in the data active = activation above about 50%; inconclusive = mostly about 30% to 49%; also: 0% is about no effect
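EGFP and DsRed fluorescence is measured by plate cytometry in unstimulated transgenic mouse T cells exposed to compound for 60 minutes, then stimulated 18 hours at 37 degrees C with anti-CD3/anti-CD4 beads plus anti-CD28.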
RXFP1 antag – RXFP1 (human) relaxin receptor antagonism; Q9HBX9; HEK293-RXFP1, relaxin-stimulated cAMP HTRF, 30 min; hits give low values; activity change, negative = inhibition, % at 57.5 µM; actives 0.59% (n = 350,000);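 active = activity change of -60% or lower, but not beyond a set lower limit; inconclusive = change between -60% and -40%, or beyond the set limit; inactive = change above -40%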; also: % is scaled to controls: 0 for no effect and ±100 for the full control effect
BRCA1 expr up – activators of BRCA1 expression | MCF7-BRCA1-FFLuc reporter, luminescence, 48 h; response scale: scaled: vehicle 0%, 10 µM genistein 100% | Potency, µM (top dose mostly 46.1 µM), without a hit: at the top dose activation, usual class: activators | actives 1.1% (n = 380,000); also: potency is read from the fitted curve at half-maximal effect; nearly all actives have a fitted effect of over 80% in size
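Luminescence from a BRCA1-driven firefly luciferase in MCF7 cells was the read-out, taken 15 min after substrate addition following 48 h compound exposure at 37 °C. Data were normalized to a 10 microM genistein control and DMSO vehicle.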
NPSR antagonist – blocks cAMP signaling of the human neuropeptide S receptor; actives 1% (n = 220,000); CHO-NPSR cells, cAMP TR-FRET, antagonist mode; Q6W5P4; Potency, µM (series often up to 38.3 µM), inactives show at the highest dose activity change, negative = inhibition, most hits filed as inhibitors; also: potency is read from the fitted curve at half-maximal effect; % is scaled to controls: 0 for no effect and ±100 for the full control effect; nearly all actives have a fitted effect of over 50% in size
* = called active by the depositor; ? = inconclusive; nt = not tested or not shown; ! = a repeat was not active; [ ] = remark or other dose. Unless noted, calls follow the shape of the dose curve; as a rule, active = well fitted curve in the direction sought with a large enough effect; inconclusive = small, poorly fitted or top-dose-only effect, or another doubt; inactive = no such curve, though single readings can be large; an effect the other way counts as inactive or inconclusive.

SMILES	RXFP1 ag	Giardia kill	IL-2 act	RXFP1 antag	BRCA1 expr up	NPSR antagonist
CS(=O)(=O)N1CCN(c2ccc(NC(=O)c3ccc([N+](=O)[O-])o3)cc2)CC1	3.3%	-81.2*	0.7	-0.5	-82.8%	-37.2%
Cc1csc(CNc2ncnc3ccc(-c4ccc5c(ccn5C)c4)cc23)c1	1.8%	nt	nt	nt	nt	nt
c1ccc(CNc2ncnc3c2ncn3Cc2ccccc2)cc1	nt	10.4	nt	nt	3.2%	nt
O=C(CCSc1ccccc1)Nc1ccc(OCc2ccccc2)cc1	1.1%	-16.6	-0.4	-0.5	11.2µM*	-8.4%[46.1 µM]
CCOC(=O)C(C(=O)OCC)N(Cc1cc(OC)ccc1OC)C(=O)C1CC(CO[Si](C)(C)C(C)(C)C)=CN1C(=O)OC(C)(C)C (configuration not stated)	nt	-5.1	nt	nt	nt	nt
CCCCN1C(=O)C(=O)N(c2ccccc2)C1=S	-0.6%	-1.8	-0.2	5.1	5.01µM*	13.4%
O=C(Cc1ccc(Cl)cc1)NO	nt	nt	nt	nt	0.4%	nt
CCOC(=O)c1oc2ccc(CNCCO)c(Cl)c2c1C	-0.2%	-2.6	-3.1	-7.0	11.2µM*	11.2%[7.67 µM]
COc1cccc(CNc2ccc(Br)cn2)c1O	-1.0%	-22.9	-2.8	3.2	?	-5.2%[46.1 µM]
CC1Cc2cc(S(=O)(=O)NCc3ccc(N(C)C)cc3)ccc2N1C(=O)C1CCC1 (configuration not stated)	-1.7%	nt	nt	-2.5	nt	nt
CCn1c(O)c(/C=N/N=C/c2ccc(OC)cc2)c2cc(C3=NNC(=O)CC3)ccc21	0.7%	?	214.9*	-6.0	-5.8%	4.0%
CCCCCCCCCCn1ccc(=N)cc1	2.5%	2.0	-1.0	-21.1	-90.4%	7.94µM*
CS(=O)c1ccccc1-c1nc(-c2ccc(Cl)cc2)no1 (configuration not stated)	3.4%	6.7	1.4	-17.2	11.2µM*	2.8%
O=C(NCCc1c[nH]c2ccccc12)C(=O)Nc1ccccc1	2.9%	-4.6	-3.7	-11.8	11.2µM*	-0.9%
CCOc1ccc(-n2c([S-])c(C(=O)Nc3ccc(S(=O)(=O)N4CCOCC4)cc3)[n+]3cc(C(N)=O)ccc23)cc1	31.6µM*	8.8	1.9	-2.2	0.0%	47.0%[7.67 µM]
Nc1nc(-c2ccc3c(c2)CCCC3)cs1	-0.1%	-6.6	8.3	1.7	3.16µM*	-8.1%[46.1 µM]
CCN(CC)C(=O)Cn1c(=O)c2ccccc2n2c(=S)sc(-c3cccc(C)c3)c12	1.9%	15.4	93.5*	3.0	1.8%	-12.5%[46.1 µM]
CCOC(=O)CC(NC(=O)c1cc2cc(Br)cc(OC)c2oc1=O)c1ccc(OC)cc1 (configuration not stated)	7.1%	nt	nt	nt	29.1%	nt
COC(=O)c1sc(-c2cccs2)cc1N	1.2%	-4.8	-0.4	?	12.6µM*	-11.6%
O=C(CCS(=O)(=O)c1ccccc1)Nc1ccc2c(c1)OCO2	0.1%	-6.8	0.6	14.2	7.94µM*	-5.3%
Cc1ccc(CN=c2c([N+](=O)[O-])nn(-c3ccc4c(c3)OCCO4)n2O)cc1	-6.0%	-86.9*	-4.8	1.1	37.3%	10.0%
Cc1ccccc1NC(=O)COc1ccccc1C(=O)Nc1ccccc1	nt	nt	nt	nt	-33.4%	nt
COc1ccc(OCCSc2ncccn2)cc1	1.6%	11.7	-1.4	6.9	?	?
CC(=O)NC(Cc1c(F)c(F)c(F)c(F)c1F)C(=O)NCC(N)C(=O)c1ccccc1 (configuration not stated)	nt	nt	nt	nt	-51.8%	nt
CCC1CCCCN1C(=O)CSc1nnc(-c2ccco2)o1 (configuration not stated)	-0.4%	1.1	-0.9	10.8	3.16µM*	-22.3%[46.1 µM]
Cc1cccc(N=C2NC(=O)/C(=C/C=C/c3ccco3)S2)c1C	0.9%	0.7	-0.8	-76.9*	8.3%	-40.4%
